Compounds with a hit are over-represented: about 6.8% of the library has one in this group of screens.
NADH coupling – inhibition of NAD/NADH coupling enzymes, library profiling. coupled PK/LDH NADH assays, four targets. IC50, µM (titrated, usually from 10 µM), for the others: at the top dose inhibition. 0.02% of 65,000 active;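 active = single-dose screening hits from any of four coupled enzyme assays that gave an IC50 when retested across doses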;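 also: the DPM-DC format reads NADH fluorescence rather than 340 nm absorbance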
DPM-DC inhibit – inhibitors of Streptococcus pneumoniae diphosphomevalonate decarboxylase; purified DPM-DC, PK/LDH coupled NADH fluorescence; 0.49% of 65,000 active; calls only at 10 µM; AID 556;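 active = the 320 compounds with the highest percent inhibition in the single-dose primary screen, excluding strongly autofluorescent ones, cut at about 32% in these data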;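 also: kinetic rate of NADH fluorescence loss reporting ADP formed by the decarboxylase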
PMK inhibit – inhibitors of Streptococcus pneumoniae phosphomevalonate kinase; purified PMK, PK/LDH-coupled NADH absorbance 340 nm; inhibition, % at 10 µM; 0.49% of 65,000 active;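 active = top-ranked compounds by inhibition in the single 10 µM screen, taking a fixed number of the strongest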;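 also: 0% = full reaction with DMSO carrier and 100% = background rate without enzyme reaction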
Abs 340nm – compound absorbs light at 340 nm; compound absorbance at 340 nm, fold over control; fold change at 10 µM; 65,000 tested, under 10 active;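 active = at 10 µM dose, initial 340 nm absorbance at least 2 fold that of control wells; inactive = change under 2 fold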;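 also: initial absorbance extrapolated from kinetic A340 decline of NADH oxidation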
Autofluor 339 – intrinsic fluorescence of library compounds, ex339/em460 – biochemical, MLSMR library, data from DPM-DC assay, artefact control, profiling panel; fluorescence fold increase at 10 µM; 5.5% of 65,000 active; compound autofluorescence, ex339/em460 nm, NADH buffer; active compounds read high; 1 = no-compound wells, NADH background;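 active = at 10 µM, mean starting fluorescence two-fold or more over control wells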;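 also: signal is the first read of a kinetic run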
MK inhibit – inhibitors of Streptococcus pneumoniae mevalonate kinase | purified MK, PK/LDH-coupled NADH absorbance 340 nm | inhibition, % at 10 µM | 0.48% of 65,000 active;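 active = ranked among the strongest by inhibition in the single 10 µM screen, a fixed top-ranked set picked for dose follow-up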
Active calls of the source: *; i = inactive; nt = not tested or not shown; + = active, no number.

SMILES	NADH coupling	DPM-DC inhibit	PMK inhibit	Abs 340nm	Autofluor 339	MK inhibit
O=C(CN(Cc1cccs1)C(=O)CNC(=O)c1ccco1)NC1CCCCC1	7.0%	i	14.0	0.96	1.12	6.0
Cc1c(O)c(CN2CCCC2)cc2c3c(c(=O)oc12)CCC3	11.0%	nt	13.0	1.1	3.74*	9.0
C=C(C)COc1ccc2c(C)c(CC(=O)OC)c(=O)oc2c1C	1.0%	nt	0.0	1.09	3.84*	2.0
O=C1c2ccccc2NC(c2cccc(F)c2)N1Cc1ccco1 (stereo not given)	5.0%	nt	4.0	0.99	3.04*	6.0
Cc1cccc2cc(C#N)c(NCCCn3ccnc3)nc12	12.0%	i	17.0	0.98	2.59*	0.0
O=C(Nc1ccc(F)cc1)N(Cc1ccco1)Cc1cc2cc3c(cc2[nH]c1=O)OCO3	16.0%	nt	21.0	1	2.69*	6.0
Cc1cc(C)cc(Nc2ccc(C(=O)O)cc2N)c1	13.0%	i	17.0	1.03	2.87*	6.0
CC(C(=O)NCC1CCCO1)N(C(=O)c1snc(C(N)=O)c1N)c1cccc(F)c1 (stereo not given)	20.0%	i	19.0	1.05	3.9*	13.0
Cn1c(=O)c2[nH]c(Nc3ccccc3)nc2n(C)c1=O	1.0%	i	0.0	1.05	1.1	2.0
Cn1c(=O)n(C)c2cc(NC(=O)CSc3nnc(-c4ccccc4O)n3-c3ccccc3)ccc21	4.0%	i	7.0	1.01	1.08	6.0
O=C(CCn1c(=S)[nH]c2cc3c(cc2c1=O)OCO3)NCCN1CCCC1	4.0%	i	12.0	1.09	0.99	0.0
COc1ccc(N2CCN(CCNS(=O)(=O)c3cccc4nsnc34)CC2)cc1	10.0%	+	33.0*	1.03	1.11	30.0
CN(CC1CCCO1)S(=O)(=O)c1ccc(C(=O)Nc2nc(-c3ccccn3)cs2)cc1 (stereo not given)	5.0%	i	5.0	1.09	1.13	0.0
CC(C)Cc1cc(C(=O)O)n[nH]1	16.0%	i	10.0	1.02	2.01*	10.0
Cc1ccc(C2C3=C(CC(C)(C)CC3=O)Nc3[nH]c(=S)[nH]c(=O)c32)cc1 (stereo not given)	12.0%	i	18.0	1.06	1.13	13.0
CN(C(=O)c1cccc(C#N)c1)c1nnc(-c2ccccn2)s1	12.0%	i	15.0	1.03	2.11*	19.0
N#Cc1c2c(c(NCCCN3CCOCC3)n3c1nc1ccccc13)CCC2	12.0%	i	17.0	1	3.03*	7.0
CCCCn1c2c(c(=O)n(C)c1=O)C(CC(=O)OCC(=O)Nc1cccc(C(F)(F)F)c1)C(=O)N2 (stereo not given)	5.0%	i	10.0	1.01	1.08	5.0
CC(C)Cc1nc2oc3c(NCC4CCCO4)ncnc3c2c2c1CCC2 (stereo not given)	15.0%	i	11.0	1	2.6*	8.0
CCn1c(=O)n(CC(=O)N(C)Cc2ccccc2)c(=O)c2ccccc21	4.0%	i	13.0	0.97	1.08	0.0
CCS(=O)(=O)N1CCC(C(=O)NCCc2ccccc2)CC1	8.0%	i	25.0*	1.01	1.08	0.0
O=C(O)C1C2C=CC(C2)C1C(=O)NC1CCS(=O)(=O)C1 (stereo not given)	10.0%	i	14.0	0.98	1.07	15.0
COc1ccc(CN2CCN(C(=O)CC(C)C)CC2)c(OC)c1OC	18.0%	i	1.0	1.04	1.15	53.0*
Cc1ccc(C(=O)c2cc(C)sc2NC(=O)CN2CCN(C(=O)c3ccco3)CC2)cc1	3.0%	i	6.0	1.03	1.08	3.0
O=C(c1nc2nc(-c3ccccc3)cc(C(F)(F)F)n2n1)N1CCOCC1	10.0%	i	20.0	1.09	1.49	0.0
SMILES	NADH coupling	DPM-DC inhibit	PMK inhibit	Abs 340nm	Autofluor 339	MK inhibit
CCOCCCN1C(=O)CN(C2CCCCC2)C(=O)C1c1ccc(OC)c(OC)c1 (stereo not given)	8.0%	i	20.0	1	0.94	0.0
COc1ccc(S(=O)(=O)NCC(=O)N(CC(=O)NCC2CCCO2)c2c(C)cccc2C)cc1 (stereo not given)	8.0%	i	13.0	1.01	1.05	10.0
Cc1cc(C(=O)OCC(=O)Nc2ccc(S(=O)(=O)N3CCOCC3)cc2)c(C)o1	4.0%	i	9.0	1.03	1.11	2.0
COc1ccc(CCNc2oc(COc3ccccc3F)nc2C#N)cc1	9.0%	i	14.0	1.03	1.18	2.0
O=C(CSc1nnc(-c2ccccc2O)o1)Oc1ccc(OCc2ccccc2)cc1	2.0%	nt	2.0	1.05	3.97*	2.0
COc1ccc2c(c1)c(C(O)CN1CCC3(CC1)OCCO3)c(C)n2C (stereo not given)	7.0%	i	9.0	1.05	1.19	11.0
COc1cccc2[nH]c3c(=O)n(CCN(C)C)cnc3c12	15.0%	nt	16.0	1.04	3.76*	13.0
O=S1(=O)CCC(SCc2nc3sccn3c2Br)C1 (stereo not given)	4.0%	i	6.0	1	1.07	5.0
Clc1ccc(CSc2nnc(-c3ccccn3)n2Cc2ccco2)c(Cl)c1	1.0%	nt	0.0	0.98	0.02	1.0
O=C(O)Cn1nnnc1SCC(=O)Nc1ccc(OC(F)(F)F)cc1	2.0%	i	7.0	1	1.07	0.0
CS(=O)(=O)N(CC(=O)NCc1ccccn1)Cc1ccc(Cl)cc1	2.0%	i	0.0	1.01	1.05	7.0
c1csc(-c2nnsc2-c2nc3ccccc3[nH]2)c1	3.0%	i	8.0	1.03	1.22	2.0
CCn1c(=O)c(-[n+]2ccccc2)c(O)c2ccccc21	9.0%	i	14.0	1.04	1.09	12.0
COc1ccc(-c2cc(C(F)(F)F)nc(SCC(=O)N3CC(C)OC(C)C3)n2)cc1OC (stereo not given)	4.0%	nt	8.0	1.17	3.48*	0.0
O=C(O)c1ccc2cccc(Cl)c2c1O	12.0%	i	8.0	1.08	2.54*	5.0
CCCOc1ccc2oc(=O)c3c(c2c1)CCCN3C(=O)CN1CCN(c2ncccn2)CC1	15.0%	i	8.0	1.1	1.86	15.0
CCN(CC)C(=O)C1CCCN(Cc2ccc(F)c(F)c2)C1 (stereo not given)	2.0%	i	2.0	1.02	1.1	5.0
CCCOC(=O)c1cc(=O)[nH]c2ccccc12	6.0%	i	11.0	1.03	2.3*	0.0
Cc1ccc2nc3c(cc(C(=O)NCc4cccnc4)c(=N)n3C(C)C)c(=O)n2c1	7.0%	nt	11.0	1.02	5.04*	3.0
COc1ccc2[nH]c3c(N4CCN(Cc5ccc6c(c5)OCO6)CC4)ncnc3c2c1	5.0%	nt	0.0	1.08	2.33*	9.0
Cc1cc(OCC(=O)Nn2cnnc2)c(C)cc1Br	7.0%	i	7.0	1.04	1.12	3.0
O=c1c(C(c2nnnn2C2CCCCC2)N2CCCCC2)coc2ccc(Cl)cc12 (stereo not given)	6.0%	i	19.0	1.03	1.16	0.0
CCOC(=O)c1cnc2c(C(=O)OC)cccc2c1NCc1ccco1	6.0%	nt	5.0	1.12	3.39*	6.0
